Data on 8 compounds can be found in PubChem BioAssay (NCI).

Each structure is given as a SMILES string. Several values for one entry are separate records, joined by “and”; a condition that tells them apart may be missing. Equal values may be shown once. About 83,000 compounds went through this panel and 20% of them were active in at least one assay; those are over-represented in the sample as a whole.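 Cells were grown in 96-well plates and exposed to the test compound at a single concentration for 48 hours; results are reported as percent growth, with values below 10 considered active.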 Activity calls are given as the source filed them.

This experiment has as its system UACC-62 melanoma. Nature of the experiment: NCI-60 one-dose screen, 48 h (100 = growth as untreated, 0 = no growth, -100 = all killed). The conditions noted are these: 10 µM unless noted.
As for `COc1cc([N+](=O)[O-])c(OC)c2c(Nc3ccc(S(=O)(=O)O)c4cc(S(=O)(=O)O)cc(S(=O)(=O)O)c34)cc(C)nc12`, the growth was -91% [100 µM] (active) and -100% [100 µM] (active).
With `O=C(CCc1ccccc1)On1c(-c2ccccc2)nc2ccccc2c1=S` the figure was -68.8% [100 µM] (active) and -83.7% [100 µM] (active); with `CC(C)=CCC/C(C)=C/CC/C(C)=C/CC/C(C)=C/C=C/C=C(\C)CC/C=C(\C)CC/C=C(\C)CCC=C(C)C`, 75.8% [100 µM] (inactive) and 45% [100 µM] (inactive).
In the case of `Cc1sccc1C(=S)Nc1ccc(Cl)c(/C=N/OC(C)(C)C)c1`, the growth was -86.5% [100 µM] (active) and -92.3% [100 µM] (active).
With `COc1ccc(CC2c3cc(OC)c(OC)c(OC)c3CC[N+]2(C)C)cc1Oc1ccc(CC2c3cc4c(c(OC)c3CCN2C)OCO4)cc1` (stereo not drawn) the figure was 80% [100 µM] (inactive) and 8.64% [100 µM] (active); with `CCCCOC(=O)C1CC[C@H]2[C@@H]3CCc4cc(OC(=O)c5cccc6c(=O)c7ccccc7[nH]c56)ccc4[C@H]3CC[C@]12C` (stereo partly drawn), -100% [50 µM] (active); with `CN(C)CCNc1ccc(NCC[N+](C)(C)Cc2ccc([N+](=O)[O-])cc2)c2c1C(=O)c1c(O)ccc(O)c1C2=O`, 24.1% [100 µM] (inactive) and 0.198% [100 µM] (active).
As to `CCC/C(Cl)=N\OC(=O)Nc1ccc(F)cc1`, the growth was -93.4% [100 µM] (active) and -100% [100 µM] (active).
